By inhibition is commonly meant the change of the read-out against control, counted positive when it falls.

The record followed here is ChEMBL document CHEMBL1961873, “Compounds: GSK PKIS; Assays: Nanosyn kinase panel” (2012).

Experiment [1] concerns the target Rho-associated protein kinase 1 (Homo sapiens) (UniProt Q13464). The following applies: at 1 µM.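 Also: reported values are mean percent inhibition of ROCK1.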
In experiment [2] the target is Rho-associated protein kinase 2 (Homo sapiens) (UniProt O75116). The following applies: at 0.1 µM.
Chain of Rho-associated protein kinase 2 (Homo sapiens) (O75116 whole entry, looked up): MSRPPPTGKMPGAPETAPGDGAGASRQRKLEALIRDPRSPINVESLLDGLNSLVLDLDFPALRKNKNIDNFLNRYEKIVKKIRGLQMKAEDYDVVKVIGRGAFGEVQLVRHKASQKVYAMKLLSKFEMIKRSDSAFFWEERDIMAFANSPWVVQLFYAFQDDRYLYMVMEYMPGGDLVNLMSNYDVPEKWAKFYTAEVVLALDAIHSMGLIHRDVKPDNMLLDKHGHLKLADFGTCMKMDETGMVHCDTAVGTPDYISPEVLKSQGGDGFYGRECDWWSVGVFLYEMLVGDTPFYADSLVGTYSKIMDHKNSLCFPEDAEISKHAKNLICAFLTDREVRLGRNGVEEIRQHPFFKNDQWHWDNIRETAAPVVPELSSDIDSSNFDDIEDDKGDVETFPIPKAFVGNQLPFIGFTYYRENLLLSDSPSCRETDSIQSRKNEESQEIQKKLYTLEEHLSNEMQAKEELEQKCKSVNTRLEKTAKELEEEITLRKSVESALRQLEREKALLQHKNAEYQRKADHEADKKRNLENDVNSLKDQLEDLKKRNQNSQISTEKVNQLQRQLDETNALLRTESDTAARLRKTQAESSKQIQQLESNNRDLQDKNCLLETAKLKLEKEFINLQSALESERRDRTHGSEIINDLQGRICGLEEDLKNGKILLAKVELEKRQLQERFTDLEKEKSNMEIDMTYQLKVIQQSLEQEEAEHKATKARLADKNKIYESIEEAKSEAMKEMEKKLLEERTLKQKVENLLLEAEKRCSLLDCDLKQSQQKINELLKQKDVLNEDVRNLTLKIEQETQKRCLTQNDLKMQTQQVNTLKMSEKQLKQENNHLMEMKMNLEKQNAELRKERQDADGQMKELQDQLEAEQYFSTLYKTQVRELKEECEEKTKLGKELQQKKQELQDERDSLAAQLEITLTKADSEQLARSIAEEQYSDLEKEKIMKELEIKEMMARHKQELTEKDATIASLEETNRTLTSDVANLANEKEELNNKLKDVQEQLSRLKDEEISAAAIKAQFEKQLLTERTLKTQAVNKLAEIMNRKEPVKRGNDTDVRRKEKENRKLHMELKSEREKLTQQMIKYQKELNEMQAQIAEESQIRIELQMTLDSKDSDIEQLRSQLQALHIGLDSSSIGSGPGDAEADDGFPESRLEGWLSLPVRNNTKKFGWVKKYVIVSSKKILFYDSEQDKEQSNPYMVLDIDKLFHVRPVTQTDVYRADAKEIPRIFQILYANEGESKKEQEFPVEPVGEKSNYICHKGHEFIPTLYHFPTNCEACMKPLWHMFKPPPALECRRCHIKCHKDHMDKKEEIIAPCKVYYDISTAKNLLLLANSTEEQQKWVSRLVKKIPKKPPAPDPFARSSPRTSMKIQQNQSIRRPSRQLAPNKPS
Experiment [3] has the same target. To be noted: at 1 µM.
In experiment [4] the target is Ribosomal protein S6 kinase alpha-1 (Homo sapiens) (UniProt Q15418). To be noted: at 0.1 µM.
Chain of Ribosomal protein S6 kinase alpha-1 (Homo sapiens) (Q15418 whole entry): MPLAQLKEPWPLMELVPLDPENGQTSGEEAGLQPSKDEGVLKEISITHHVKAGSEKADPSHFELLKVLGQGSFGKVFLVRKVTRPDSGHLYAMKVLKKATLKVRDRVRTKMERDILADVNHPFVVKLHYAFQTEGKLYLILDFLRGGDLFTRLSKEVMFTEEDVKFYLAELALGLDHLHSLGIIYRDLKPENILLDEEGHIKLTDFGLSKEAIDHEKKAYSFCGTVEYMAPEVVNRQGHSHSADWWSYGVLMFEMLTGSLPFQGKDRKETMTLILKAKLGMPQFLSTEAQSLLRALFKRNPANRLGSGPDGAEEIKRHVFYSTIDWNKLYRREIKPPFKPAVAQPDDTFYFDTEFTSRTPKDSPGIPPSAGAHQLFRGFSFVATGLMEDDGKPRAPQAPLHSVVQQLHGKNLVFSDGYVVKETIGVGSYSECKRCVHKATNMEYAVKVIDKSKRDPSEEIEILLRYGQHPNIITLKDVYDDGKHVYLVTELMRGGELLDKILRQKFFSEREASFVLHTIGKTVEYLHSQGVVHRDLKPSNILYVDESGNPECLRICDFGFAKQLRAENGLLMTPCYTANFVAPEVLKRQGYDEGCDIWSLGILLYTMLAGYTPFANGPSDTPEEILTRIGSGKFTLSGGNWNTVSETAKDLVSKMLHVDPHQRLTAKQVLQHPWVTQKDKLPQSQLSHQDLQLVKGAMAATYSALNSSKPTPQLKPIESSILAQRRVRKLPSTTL
Experiment [5] shares this target. To be noted: at 1 µM.
For experiment [6], the target named is Ribosomal protein S6 kinase alpha-3 (Homo sapiens) (UniProt P51812). To be noted: at 0.1 µM.
Chain of Ribosomal protein S6 kinase alpha-3 (Homo sapiens) (P51812 whole entry): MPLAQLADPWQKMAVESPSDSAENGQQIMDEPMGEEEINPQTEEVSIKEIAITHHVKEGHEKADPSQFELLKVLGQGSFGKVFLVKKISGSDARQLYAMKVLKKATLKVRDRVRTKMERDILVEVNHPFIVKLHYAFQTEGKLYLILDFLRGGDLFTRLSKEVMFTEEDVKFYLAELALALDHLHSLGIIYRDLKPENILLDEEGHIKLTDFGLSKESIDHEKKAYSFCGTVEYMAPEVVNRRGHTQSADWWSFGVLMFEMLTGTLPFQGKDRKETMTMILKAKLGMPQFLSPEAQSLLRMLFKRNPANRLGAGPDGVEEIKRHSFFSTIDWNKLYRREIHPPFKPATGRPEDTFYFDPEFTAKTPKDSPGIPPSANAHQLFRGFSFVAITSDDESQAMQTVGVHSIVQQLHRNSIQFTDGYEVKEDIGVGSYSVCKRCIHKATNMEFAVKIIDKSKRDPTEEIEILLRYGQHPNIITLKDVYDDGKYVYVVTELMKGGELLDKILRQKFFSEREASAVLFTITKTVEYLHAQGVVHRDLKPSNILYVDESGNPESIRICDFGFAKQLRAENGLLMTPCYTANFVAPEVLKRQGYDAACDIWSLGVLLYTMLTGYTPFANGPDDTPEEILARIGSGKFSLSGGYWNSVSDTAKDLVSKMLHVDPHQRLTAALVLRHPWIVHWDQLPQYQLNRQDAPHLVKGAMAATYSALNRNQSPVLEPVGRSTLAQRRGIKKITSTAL
For experiment [7] the target is unchanged. The following applies: at 1 µM.
The target in experiment [8] is Ribosomal protein S6 kinase alpha-2 (Homo sapiens) (UniProt Q15349). The following applies: at 0.1 µM.
Chain of Ribosomal protein S6 kinase alpha-2 (Homo sapiens) (Q15349 whole entry): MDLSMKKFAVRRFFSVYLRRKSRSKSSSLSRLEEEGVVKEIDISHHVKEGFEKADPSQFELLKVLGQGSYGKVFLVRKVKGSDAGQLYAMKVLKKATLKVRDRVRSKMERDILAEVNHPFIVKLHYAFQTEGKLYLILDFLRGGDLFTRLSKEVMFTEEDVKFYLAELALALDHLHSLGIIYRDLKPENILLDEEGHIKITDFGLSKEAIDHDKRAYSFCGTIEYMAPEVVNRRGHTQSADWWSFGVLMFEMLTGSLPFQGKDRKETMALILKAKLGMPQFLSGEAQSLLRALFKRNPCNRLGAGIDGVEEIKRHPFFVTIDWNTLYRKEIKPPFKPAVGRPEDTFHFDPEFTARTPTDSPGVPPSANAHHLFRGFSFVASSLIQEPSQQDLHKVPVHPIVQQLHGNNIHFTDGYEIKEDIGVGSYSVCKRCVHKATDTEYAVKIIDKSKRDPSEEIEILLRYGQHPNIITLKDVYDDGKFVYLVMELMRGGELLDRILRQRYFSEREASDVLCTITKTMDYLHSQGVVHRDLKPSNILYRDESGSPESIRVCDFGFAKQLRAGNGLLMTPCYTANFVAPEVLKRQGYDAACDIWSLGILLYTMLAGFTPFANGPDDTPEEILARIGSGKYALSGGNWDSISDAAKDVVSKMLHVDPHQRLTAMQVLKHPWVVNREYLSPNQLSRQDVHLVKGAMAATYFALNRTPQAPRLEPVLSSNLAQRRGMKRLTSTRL
The target is the same in experiment [9]. To be noted: at 1 µM.
The target of experiment [10] is Ribosomal protein S6 kinase alpha-6 (Homo sapiens) (UniProt Q9UK32). To be noted: at 0.1 µM.
The target is the same in experiment [11]. The following applies: at 1 µM.
In experiment [12] the target is T1, Serine/threonine-protein kinase Sgk1 (Homo sapiens) (UniProt O00141).
T1 sequence (whole entry): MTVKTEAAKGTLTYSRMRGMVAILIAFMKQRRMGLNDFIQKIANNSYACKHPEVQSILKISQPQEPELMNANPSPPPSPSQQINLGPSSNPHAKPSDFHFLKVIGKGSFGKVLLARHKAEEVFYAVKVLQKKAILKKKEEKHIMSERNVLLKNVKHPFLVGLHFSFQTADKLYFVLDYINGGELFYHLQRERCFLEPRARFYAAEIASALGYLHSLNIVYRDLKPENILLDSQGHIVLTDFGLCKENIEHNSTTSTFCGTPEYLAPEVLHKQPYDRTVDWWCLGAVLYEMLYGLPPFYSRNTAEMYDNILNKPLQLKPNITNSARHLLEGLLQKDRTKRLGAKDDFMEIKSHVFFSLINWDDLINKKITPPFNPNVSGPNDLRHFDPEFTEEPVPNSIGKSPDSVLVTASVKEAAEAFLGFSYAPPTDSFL
The following applies: at 0.1 µM.

In experiment [13] the target is T1, Serine/threonine-protein kinase Sgk1 (Homo sapiens). To be noted: at 1 µM.
For experiment [14], the target named is T2, Serine/threonine-protein kinase Sgk2 (Homo sapiens) (UniProt Q9HBY8).
T2 sequence (whole entry): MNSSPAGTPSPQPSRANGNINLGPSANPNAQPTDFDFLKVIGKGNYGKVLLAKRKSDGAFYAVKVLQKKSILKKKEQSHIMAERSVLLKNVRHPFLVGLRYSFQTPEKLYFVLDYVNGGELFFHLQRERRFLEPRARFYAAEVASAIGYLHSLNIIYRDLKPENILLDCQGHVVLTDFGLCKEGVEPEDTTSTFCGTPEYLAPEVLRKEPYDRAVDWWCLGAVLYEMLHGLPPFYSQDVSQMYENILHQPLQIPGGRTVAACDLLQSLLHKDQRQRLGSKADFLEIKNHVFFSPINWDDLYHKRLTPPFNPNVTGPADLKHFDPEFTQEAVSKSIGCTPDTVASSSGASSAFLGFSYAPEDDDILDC
The following applies: at 0.1 µM.

Experiment [15] deals with T2, Serine/threonine-protein kinase Sgk2 (Homo sapiens). To be noted: at 1 µM.
In experiment [16] the target is T3, Serine/threonine-protein kinase Sgk3 (Homo sapiens) (UniProt Q96BR1).
T3 sequence (whole entry): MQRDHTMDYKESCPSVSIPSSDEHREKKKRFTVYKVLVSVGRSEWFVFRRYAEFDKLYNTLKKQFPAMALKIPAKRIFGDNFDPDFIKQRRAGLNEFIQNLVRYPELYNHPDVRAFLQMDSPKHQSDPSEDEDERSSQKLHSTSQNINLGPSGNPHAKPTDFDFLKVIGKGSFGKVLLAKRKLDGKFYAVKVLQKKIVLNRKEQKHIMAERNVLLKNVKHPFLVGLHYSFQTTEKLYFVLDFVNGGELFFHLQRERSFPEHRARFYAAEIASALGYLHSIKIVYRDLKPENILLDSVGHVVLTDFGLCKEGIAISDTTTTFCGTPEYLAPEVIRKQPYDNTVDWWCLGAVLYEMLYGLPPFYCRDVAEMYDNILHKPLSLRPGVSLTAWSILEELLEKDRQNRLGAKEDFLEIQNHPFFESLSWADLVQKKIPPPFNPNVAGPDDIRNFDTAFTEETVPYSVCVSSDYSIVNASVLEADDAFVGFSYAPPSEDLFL
The following applies: at 0.1 µM.

The target of experiment [17] is T3, Serine/threonine-protein kinase Sgk3 (Homo sapiens). To be noted: at 1 µM.
Experiment [18] has as its target 5'-AMP-activated protein kinase catalytic subunit alpha-1 (Homo sapiens) (UniProt Q13131). To be noted: at 0.1 µM.
Experiment [19] has the same target. To be noted: at 1 µM.
The target of experiment [20] is 5'-AMP-activated protein kinase catalytic subunit alpha-2 (Homo sapiens) (UniProt P54646). The following applies: at 0.1 µM.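 Also: mean inhibition measured on the AMPK complex of alpha2, beta1 and gamma1 subunits.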
Chain of 5'-AMP-activated protein kinase catalytic subunit alpha-2 (Homo sapiens) (P54646 whole entry, looked up): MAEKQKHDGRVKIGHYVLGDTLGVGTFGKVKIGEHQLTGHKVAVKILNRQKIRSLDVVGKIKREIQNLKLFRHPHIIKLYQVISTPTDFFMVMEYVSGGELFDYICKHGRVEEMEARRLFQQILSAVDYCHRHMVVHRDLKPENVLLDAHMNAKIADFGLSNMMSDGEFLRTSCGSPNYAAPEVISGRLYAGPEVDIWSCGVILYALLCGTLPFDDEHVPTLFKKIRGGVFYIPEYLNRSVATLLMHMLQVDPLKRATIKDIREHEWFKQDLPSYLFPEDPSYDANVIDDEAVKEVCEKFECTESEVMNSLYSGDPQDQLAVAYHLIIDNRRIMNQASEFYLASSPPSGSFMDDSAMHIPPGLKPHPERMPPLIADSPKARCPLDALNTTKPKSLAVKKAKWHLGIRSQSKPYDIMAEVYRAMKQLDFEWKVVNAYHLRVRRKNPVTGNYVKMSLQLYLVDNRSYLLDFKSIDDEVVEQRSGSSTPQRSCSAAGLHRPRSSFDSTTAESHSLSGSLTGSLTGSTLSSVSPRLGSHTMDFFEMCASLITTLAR

The structures appear in SMILES notation.

Chain of 5'-AMP-activated protein kinase catalytic subunit alpha-1 (Homo sapiens) (Q13131 whole entry, looked up): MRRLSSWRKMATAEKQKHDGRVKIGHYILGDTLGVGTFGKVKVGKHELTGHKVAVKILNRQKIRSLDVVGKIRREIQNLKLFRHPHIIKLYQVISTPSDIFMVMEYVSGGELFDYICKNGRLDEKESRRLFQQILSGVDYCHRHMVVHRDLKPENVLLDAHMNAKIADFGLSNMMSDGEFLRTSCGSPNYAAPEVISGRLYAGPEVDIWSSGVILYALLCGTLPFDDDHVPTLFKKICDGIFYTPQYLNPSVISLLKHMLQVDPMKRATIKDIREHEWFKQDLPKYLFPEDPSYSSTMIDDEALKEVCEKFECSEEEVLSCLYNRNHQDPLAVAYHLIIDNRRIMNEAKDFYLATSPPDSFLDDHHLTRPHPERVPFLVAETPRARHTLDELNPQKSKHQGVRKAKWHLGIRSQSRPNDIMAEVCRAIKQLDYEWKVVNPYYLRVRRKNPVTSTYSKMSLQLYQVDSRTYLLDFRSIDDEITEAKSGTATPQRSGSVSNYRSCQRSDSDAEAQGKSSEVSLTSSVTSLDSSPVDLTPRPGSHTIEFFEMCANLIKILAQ

For `CN(C)CCOc1ccc(-c2cc(-c3ccc4c(c3)CCC4=NO)c(-c3ccncc3)o2)cc1`, the inhibition in [1] is -1.5%; in experiment [2], -2.12%; in [3], -0.39%; in [4], -0.55%; in experiment [5], -1.02%; in experiment [6], -0.48%. Besides, the inhibition in [7] is -0.08%; in experiment [8] it was -0.08%; in [9], 0.83%; in experiment [10], -0.45%; in experiment [11], -1.99%; in experiment [12], 1.28%. Moreover, the inhibition is 0.73% in [13]; -2.26% in [14]; 2.64% in [15]; 1.69% in experiment [16]; -4.66% in [17]; -1.39% in [18]. Moreover, the inhibition is -0.8% in experiment [19] and 0.73% in [20].

For `COc1ccc2cc(-c3c(-c4ccncc4)nc(-c4ccc(S(C)(=O)=O)cc4C)n3C)ccc2c1`, the inhibition was 10.6% in experiment [1]; 10.5% in experiment [2]; 12.3% in experiment [3]; 6.01% in [4]; 9.72% in experiment [5]; 4.66% in [6]. For the same compound, the inhibition in [7] came out at 9.83%; in [8] it was 3.42%; in experiment [9], 3.72%; in experiment [10], 1.53%; in experiment [11], 2.04%; in experiment [12] it was 3.01%. The inhibition worked out at 4.51% in [13]; 5.05% in experiment [14]; 4.24% in experiment [15]; 2.89% in experiment [16]; 4.29% in experiment [17]; 3.65% in [18]. Further, the inhibition in [19] came out at 2.77%; in experiment [20], 4.21%.

As for `NS(=O)(=O)c1ccc(N/N=C2\C(=O)Nc3ccc(-c4cnco4)cc32)cc1`, the inhibition in experiment [1] is 37.6%; in experiment [2] it was 16.3%; in [3], 58.3%; in experiment [4] it was -0.32%; in [5], 3.8%; in experiment [6], -1%. Moreover, the inhibition in experiment [7] stood at 2.65%; in [8], 1.5%; in [9], 7.28%; in experiment [10] it was 0.03%; in experiment [11] it was 5.02%; in [12] it was 1.68%. The inhibition amounted to 10.2% in experiment [13]; 1.11% in experiment [14]; 3.35% in [15]; 1.34% in experiment [16]; 5.76% in experiment [17]; 3.38% in [18]. Also, the inhibition in [19] stood at 15.9%; in experiment [20] it was 5.38%.

Turning to `COc1cc(Nc2ncc3c(C)nc(-c4cccc(C(F)(F)F)c4)n3n2)cc(OC)c1OC`, the inhibition was found to be 2.39% in experiment [1]; 2.6% in experiment [2]; 8.14% in experiment [3]; 5.19% in [4]; 26.7% in [5]; 5.91% in [6]. Further, the inhibition was 31.8% in experiment [7]; 7.09% in experiment [8]; 37.1% in experiment [9]; 5.57% in experiment [10]; 29.1% in experiment [11]; 3.85% in experiment [12]. Also, the inhibition in experiment [13] is 8.66%; in [14] it was -1.55%; in [15], 6.37%; in experiment [16], 5.08%; in experiment [17] it was 8.49%; in [18] it was 6.54%. The inhibition amounted to 39.2% in experiment [19] and 5.38% in [20].

Turning to `FC(F)(F)c1cccc(Nc2nccc(-c3cnn4nc(-c5ccccc5)ccc34)n2)c1`, the inhibition in experiment [1] was determined as 0.48%; in experiment [2], 1.21%; in experiment [3] it was 0.98%; in [4], 1.01%; in experiment [5] it was 1.56%; in experiment [6] it was 1.05%. Also, the inhibition in [7] is 1.35%; in experiment [8], 1.39%; in experiment [9], 2.04%; in experiment [10], 1.3%; in experiment [11], 0.82%; in experiment [12], 2.37%. Besides, the inhibition was 2.67% in experiment [13]; 1.96% in [14]; 1.95% in [15]; 2.7% in experiment [16]; 1.72% in [17]; 1.9% in experiment [18]. Moreover, the results for the inhibition in experiment [19] and in experiment [20] were 1.87% and -0.41%, respectively.
